# “And” between values parts separate entries of the source, which are not always exact repeats. Identical values can stand only once. Inconclusive results are not listed. The source made the active and inactive calls. Calls come from the whole dose curve; as a rule, active = well fitted curve in the direction sought with a large enough effect; inconclusive = small, poorly fitted or top-dose-only effect, or another doubt; inactive = no such curve, though single readings can be large; an effect the other way counts as inactive or inconclusive.
# Experiments:
# [1] = Viability qHTS for spleen associated tyrosine kinase inhibitor (SYKi) naive MV4-11 cells (AID 1963823); details: MV4-11 AML viability, CellTiter-Glo luminescence, 72 h; series mostly up to 45 µM; note: nearly all actives have a fitted effect of over 40% in size; note: potency is the fitted concentration of half-maximal effect
# Summary of the method: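 In this viability screen, compounds acted on SYK inhibitor naive MV4-11 cells for three days (72 hr, 37 C). Remaining viable cells were measured by CellTiter-Glo luminescence following a 10 min room-temperature development.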
# [2] = Viability qHTS for spleen associated tyrosine kinase inhibitor (SYKi) drug resistant MV4-11 cells (AID 1963824); details: SYKi-resistant MV4-11 viability, CellTiter-Glo, 72 h; series mostly up to 45 µM; note: nearly all actives have a fitted effect of over 35% in size; note: potency is the fitted concentration of half-maximal effect
# Summary of the method: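 SYK-inhibitor-resistant MV4-11 AML cells were seeded at 500 per well onto compound and cultured 72 hours (37 °C, 5% CO2). CellTiter-Glo was then added, and after 10 min at room temperature, luminescence gave viability.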
# [3] = Quantitative highthroughput screen to assess conditional lethalithy of NOMO1 cells grown in RPMI1640 with untreated serum (RPMI+s) (AID 1963876); details: NOMO1 AML cells in RPMI+serum, CellTiter-Glo viability, 48 h; series mostly up to 45.8 µM; note: nearly all actives have a fitted effect of over 35% in size; note: potency is the fitted concentration of half-maximal effect;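 for Viability: 100% = DMSO wells and 0% = empty wells without cells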
# Summary of the method: (§1)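 Each medium arm—HPLM with 10% dialyzed FBS, or RPMI1640 with 5 mM glucose and 10% untreated or dialyzed FBS—was screened against an 11-point, 3-fold compound titration for 48 h at 37 °C, with CellTiter-Glo luminescence as endpoint.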
# [4] = Quantitative highthroughput screen to assess conditional lethalithy of NOMO1 cells grown in RPMI1640 with dialyzed fetal bovine serum (RPMI+ds) (AID 1963877); details: NOMO1 in RPMI+dialyzed FBS viability, ATP luminescence, 48 h; series mostly up to 45.8 µM; note: nearly all actives have a fitted effect of over 30% in size; note: potency is the fitted concentration of half-maximal effect;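 for Viability: 100% = DMSO control wells and 0% = empty wells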
# Summary of the method: as §1
# [5] = Quantitative highthroughput screen to assess conditional lethalithy of NOMO1 cells grown in Human Plasma-Like Medium with dialyzed fetal bovine serum (HPLM+ds) (AID 1963878); details: NOMO1 AML cells in HPLM+ds, CellTiter-Glo viability, 48 h; series mostly up to 45.8 µM; note: potency is the fitted concentration of half-maximal effect; nearly all actives have a fitted effect of over 35% in size
# Summary of the method: as §1
# [6] = Quantitative highthroughput screen to assess conditional lethalithy of P12 Ichikawa cells grown in Human Plasma-Like Medium with dialyzed fetal bovine serum (HPLM+ds) (AID 1963879); details: ATP luminescence, 48 h; Potency: viability; series mostly up to 45.8 µM; note: potency is the fitted concentration of half-maximal effect; nearly all actives have a fitted effect of over 35% in size
# Summary of the method: as §1
# [7] = Quantitative highthroughput screen to assess conditional lethalithy of P12 Ichikawa cells grown in RPMI1640 with dialyzed fetal bovine serum (RPMI+ds) (AID 1963880); details: ATP luminescence, 48 h; Potency: P12-Ichikawa viability; series mostly up to 45.8 µM
# Summary of the method: as §1
# [8] = Quantitative highthroughput screen to assess conditional lethalithy of P12 Ichikawa cells grown in RPMI1640 with untreated serum (RPMI+s) (AID 1963881); details: ATP luminescence, 48 h; Potency: viability; series mostly up to 45.8 µM
# Summary of the method: as §1
# [9] = Quantitative highthroughput screen to assess conditional lethalithy of SEM cells grown in Human Plasma-Like Medium with dialyzed fetal bovine serum (HPLM+ds) (AID 1963882); details: SEM B-ALL cells in HPLM+ds, CellTiter-Glo viability, 48 h; series mostly up to 45.8 µM; note: nearly all actives have a fitted effect of over 35% in size; note: potency is the fitted concentration of half-maximal effect
# Summary of the method: as §1
# [10] = Quantitative highthroughput screen to assess conditional lethalithy of SEM cells grown in RPMI1640 with unreated serum (RPMI+s) (AID 1963883); details: SEM B-ALL cells, CellTiter-Glo viability, 48 h; series mostly up to 45.8 µM
# Summary of the method: as §1
# [11] = Quantitative highthroughput screen to assess conditional lethalithy of SEM cells grown in RPMI1640 with dialyzed fetal bovine serum (RPMI+ds) (AID 1963884); details: SEM B-ALL cells, RPMI+dialyzed FBS, CellTiter-Glo viability, 48 h; series mostly up to 45.8 µM
# Summary of the method: as §1
# [12] = Cellular viability qHTS for adrenocortical cancer (ACC) cell line SW-13 (AID 1963989); details: SW-13 ACC cells viability, CellTiter-Glo, 48 h; activity (max response): hits give low values;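 note: cells grown in serum-free medium with ITS supplement; % is set by controls: 0 for no effect and ±100 for the full control effect; nearly all actives have a fitted effect of over 65% in size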
# Summary of the method: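 Luminescent ATP read-out (CellTiter-Glo, 20 min at room temperature) measured metabolically competent SW-13 cells after 48 h compound treatment. Final concentrations spanned up to 46 uM; bortezomib served as positive control.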
compound,measurement,setting,value
COc1cc(/C=C/C(=O)O[C@@H]2C[C@](O)(C(=O)O)C[C@@H](O)[C@H]2O)ccc1O,Potency,[1],inactive
same,Potency,[2],inactive
O=C(O)CCc1cccc(O[C@@H]2O[C@H](CO)[C@@H](O)[C@H](O)[C@H]2O)c1O,Potency,[1],inactive
same,Potency,[2],inactive
CC1(C)CC2C=C(C(=O)O)C3COC(=O)C(O)(CO)C23C1 (stereo unspecified),Potency,[1],inactive
same,Potency,[2],inactive
Cc1cc(C)cc(C(=O)NOCCCCCC(=O)NO)c1,Potency,[1],0.92 µM (active)
same,Potency,[2],0.58 µM (active)
C[C@H]1[C@@H](O)[C@H](O)C2[C@]3(C)C([C@@H](O)[C@H]4OC(=O)[C@@H]1[C@@]24C)[C@](C)(O)C=C[C@H]3O[C@@H]1O[C@H](CO)[C@@H](O)[C@H](O)[C@H]1O (stereo partly specified),Potency,[1],inactive
same,Potency,[2],inactive
Nc1nc(F)nc2c1ncn2[C@@H]1O[C@H](COP(=O)(O)O)[C@@H](O)[C@@H]1O,Potency,[1],8.33 µM (active)
same,Potency,[2],14.8 µM (active)
CCNc1nc2c(ncn2[C@H]2C[C@H](O)[C@@H](CO)O2)c(=O)[nH]1,Potency,[1],inactive
same,Potency,[2],inactive
CC12CCC3c4ccc(OC5OC(C(=O)O)C(O)C(O)C5O)cc4CCC3C1CCC2O (stereo unspecified),Potency,[1],inactive
same,Potency,[2],inactive
CC(C)(O)C(O)C(=O)OCc1ccc(O[C@@H]2O[C@H](CO)[C@@H](O)[C@H](O)[C@H]2O)cc1 (stereo partly specified),Potency,[1],inactive
same,Potency,[2],inactive
COc1c(O[C@@H]2O[C@H](CO)[C@@H](O)[C@H](O)[C@H]2O)c(CCC(=O)O)cc2ccoc12,Potency,[1],inactive
same,Potency,[2],inactive
C#CCN(Cc1cc2c(=O)[nH]c(C)nc2cc1Br)c1ccc(C(=O)NCc2cccnc2)cc1,Potency,[1],inactive
same,Potency,[2],inactive
CC1(CO)CC2C(O)C(=O)C3(CO)CC3(C)C2C1 (stereo unspecified),Potency,[1],inactive
same,Potency,[2],inactive
CC(C)C(CO)Nc1nc(Nc2cc(N)cc(Cl)c2)c2ncn(C(C)C)c2n1 (stereo unspecified),Potency,[1],0.517 µM (active)
same,Potency,[2],0.82 µM (active)
O=C(OC1CN2CCC1CC2)N1CCc2ccccc2C1c1ccccc1 (stereo unspecified),Potency,[1],18.4 µM (active)
same,Potency,[2],18.4 µM (active)
CN1CCN(c2cccc(Nc3nc4c(-c5ccc(S(C)(=O)=O)cc5)cccn4n3)c2)CC1,Potency,[1],146 nM (active) and 132 nM (active)
same,Potency,[2],130 nM (active) and 296 nM (active)
same,Potency,[3],inactive
CC(C)(N)c1ccc(-c2nc3ccccc3nc2-c2ccccc2)cc1,Potency,[1],9.2 µM (active)
same,Potency,[2],14.8 µM (active)
same,Potency,[3],0.0743 µM (active)
same,Potency,[4],0.0833 µM (active)
same,Potency,[5],0.0235 µM (active)
same,Potency,[6],0.0235 µM (active)
same,Potency,[7],0.0743 µM (active)
same,Potency,[8],0.0935 µM (active)
same,Potency,[9],0.0469 µM (active)
same,Potency,[10],0.0148 µM (active)
same,Potency,[11],0.0332 µM (active)
same,activity (max response),[12],-5.56% (inactive)
C/C(=N\N=C(N)N)c1cc(NC(=O)CCCCCCCCC(=O)Nc2cc(/C(C)=N/N=C(N)N)cc(/C(C)=N/N=C(N)N)c2)cc(/C(C)=N/N=C(N)N)c1,Potency,[1],18.4 µM (active)
same,Potency,[2],9.2 µM (active)
CN(C1CCc2c(c3ccccc3n2CC(=O)O)C1)S(=O)(=O)c1ccc(F)cc1 (stereo unspecified),Potency,[1],inactive
same,Potency,[2],inactive
same,Potency,[3],7.43 µM (active)
same,Potency,[4],7.43 µM (active)
same,Potency,[5],5.9 µM (active)
same,Potency,[6],8.33 µM (active)
same,Potency,[7],14.8 µM (active)
same,Potency,[8],9.35 µM (active)
same,Potency,[9],inactive
CC(C)(O)/C=C1/C(=O)C(C)(C)C(=O)C(C)(C)C1(O)O[C@@H]1O[C@H](COC(=O)c2cc(O)c(O)c(O)c2)[C@@H](O)[C@H](O)[C@H]1O (stereo partly specified),Potency,[1],inactive
same,Potency,[2],inactive
O=C1OCc2cc3cccc(O[C@@H]4O[C@H](CO)[C@@H](O)[C@H](O)[C@H]4O)c3c(O)c21,Potency,[1],inactive
same,Potency,[2],inactive
COc1cc2nc(C3CC3)nc(N3CCN(c4ccccc4OC)CC3)c2cc1OC,Potency,[1],16.4 µM (active)
same,Potency,[2],14.6 µM (active)
CC(C)(C)n1nc(Cc2cccc3ccccc23)c2c(N)ncnc21,Potency,[1],10.3 µM (active)
same,Potency,[2],13 µM (active)
CCC(=O)N1CCN(c2ccc(-n3c(=O)ccc4cnc5ccc(-c6cnc7ccccc7c6)cc5c43)cc2C(F)(F)F)CC1,Potency,[1],42.2 nM (active) and 36.2 nM (active)
same,Potency,[2],59.6 nM (active) and 102 nM (active)
same,Potency,[3],0.132 µM (active)
COc1cc(-c2ccc(O)cc2)c(OC)c(O)c1C1=CC(=O)OC1CC(=O)O (stereo unspecified),Potency,[1],inactive
same,Potency,[2],inactive
COCCOC(=O)C1=C(C)NC2=C(C(=O)CC(c3ccccc3OC)C2)C1c1cccc(O)c1 (stereo unspecified),Potency,[1],2.95 µM (active) and 4.11 µM (active)
same,Potency,[2],2.35 µM (active) and 5.8 µM (active)
same,Potency,[3],inactive
same,Potency,[4],inactive
